Measured values: PubChem BioAssay AID652104 (National Center for Advancing Translational Sciences (NCATS), 2013)
Among all 410,000 compounds or so, about 7,200 (1.8%) were called active. A call without a number means that no potency is given here. Roughly 7% stayed inconclusive and do not appear here. The full list was thinned out, with actives kept by preference. Unmarked numbers belong to inactive results. Calls follow the shape of the dose curve; as a rule, active = well fitted activation curve with a large enough effect; inconclusive = small, poorly fitted or top-dose-only effect, or another doubt; inactive = no such curve, though single readings can be large or run the other way.

Assay: qHTS of TDP-43 Inhibitors; also: nearly all actives have a fitted effect of over 50% in size
Details: TDP-43 expressing yeast growth rescue, BacTiter-Glo, 24 h; series mostly up to 46.1 µM
Method in brief: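 In this qHTS, compounds that restore growth of yeast expressing TDP-43 appear as activators. Cells (OD600=0.02, galactose medium, raffinose-pregrown) are incubated with compound 24 hr at 30 deg C and growth is quantified by BacTiter-Glo.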
Potency is read from the fitted curve at half-maximal effect.

Structure (SMILES)	Potency	growth rescue (activation)
Cc1ccc(-n2c3nc(=O)[nH]c(=O)c-3cc3c(Cl)cccc32)cc1	inactive	–
CCOC(=O)N1CCC(NC(=O)c2cnn(-c3cccc(C)c3)c2C2CCN(C(=O)OC(C)(C)C)CC2)CC1	inactive	–
CCOCCCNC(=O)c1cc2c(=O)n3ccccc3nc2s1	inactive	–
COc1cc(NC(=O)c2nn(-c3ccc(C)cc3)c(=O)c3c2c2ccccc2n3C)cc(OC)c1OC	inactive	–
COc1ccccc1N1CCN(S(=O)(=O)CCNC(=O)COc2ccc(F)cc2)CC1	inactive	–
CC1CN(C(=O)c2cc(COc3c(F)cccc3F)on2)CCN1C (stereo unspecified)	inactive	–
CC(=O)Nc1cc(C(=O)NCc2ccc(F)cc2)ccc1Sc1ccc(F)cc1	31.6 µM (active)	–
C[C@H]1NS(=O)(=O)c2cc(Cl)ccc2O[C@@H]1c1ccccc1	inactive	–
COc1ccc(CC(=O)N2CC(=O)Nc3ccc(Br)cc3C2c2ccc(F)cc2)cc1OC (stereo unspecified)	inactive	–
Cc1ccccc1Nc1nc(N)nc(COC(=O)CCC(=O)c2ccc(F)cc2)n1	inactive	–
OC(COCC1COc2ccccc2O1)CN1CCN(c2ccc(F)cc2)CC1 (stereo unspecified)	inactive	–
CCc1ccccc1NC(=O)c1cc(-c2ccc3c(c2)OCO3)on1	inactive	–
O=C(Nc1ccc(S(=O)(=O)N2CCC(c3nc4ccccc4s3)CC2)cc1)c1ccccc1F	inactive	–
Cn1nc(-c2ccccc2)c(-c2ccccc2)c(C(=O)Nc2ccc(S(N)(=O)=O)cc2)c1=O	inactive	–
O=c1[nH]c2cc(Br)ccc2n2cccc12	10 µM (active)	–
CCC1CCCCN1Cc1c(O)ccc2c(=O)c(Oc3ccccc3Cl)c(C(F)(F)F)oc12 (stereo unspecified)	inactive	–
COc1ccc(N(CC(=O)NC(C)(C)C)C(=O)c2ccco2)cc1	inactive	–
CC(=O)Nc1cccc(-c2ccnc3c2CC(C)(C(=O)NCc2ccccc2)O3)c1 (stereo unspecified)	inactive	–
Cc1nc(-c2ccc(F)cc2)c(CC(=O)Nc2cc(S(=O)(=O)N3CCCCC3)ccc2C)s1	inactive	–
COc1ccc(CNC(=O)CSc2nc3ccccc3nc2Cc2ccccc2)cc1	inactive	–
Cc1cccc(CC(=O)Nc2cccc(-c3cn4cccnc4n3)c2)c1	inactive	–
Cc1ccccc1NC(=O)CSC(=O)c1ccccc1	14.1 µM (active)	–

Structure (SMILES)	Potency	growth rescue (activation)
CC(C)CC(N=C1NC(C)(C)Cc2ccccc21)C(=O)O (stereo unspecified)	inactive	–
O=C(NCC(c1ccc(Cl)cc1)N1CCOCC1)c1ccccc1F (stereo unspecified)	inactive	–
Cn1c(=O)sc2cc(NS(=O)(=O)c3ccc(C(C)(C)C)cc3)ccc21	inactive	–
CCn1c(CSCc2c(Cl)cccc2Cl)n[nH]c1=S	11.2 µM (active)	–
COc1ccc(NC(=O)c2ccco2)cc1NC(=O)COc1ccc(C)c(C)c1	inactive	–
COc1ccc(C)cc1Nc1nc2ccccc2c2nnc(C)n12	inactive	–
CCNC(=O)c1cc2n(n1)CCCN(Cc1ccc(C)cc1)C2=O	inactive	–
CCCn1c(=O)c(-c2ccccc2)c(O)c2ccccc21	22.4 µM (active)	–
Cc1c(C(=O)N2CCCC2)oc2c1-c1nn(CC(=O)NCc3ccc(OC(C)C)cc3)cc1CC2	20 µM (active)	–
COc1ccccc1N1CCN(c2ncnc3onc(-c4ccc(F)cc4)c23)CC1	15.8 µM (active)	–
COc1cc(OC)c(NC(=O)N2CC3CCCN3c3ccccc32)cc1Cl (stereo unspecified)	inactive	–
CC(=O)Nc1ccc(-c2ccnc3c2CC(C(=O)NC(C)C)O3)cc1 (stereo unspecified)	inactive	–
O=C(c1cnn(-c2ccc(Cl)cc2)c1)c1ccccc1O	inactive	–
CCOc1ccc(N2CC(c3nc4ccccc4n3CCOc3ccc(OC)cc3)CC2=O)cc1 (stereo unspecified)	inactive	–
CCOC(=O)c1ccc(NC(=O)CCS(=O)(=O)c2ccc(C)cc2)cc1	inactive	–
O=c1cnnc(Nc2ccccc2)[nH]1	inactive	–
Cc1cc2ncn(CCCCOc3ccccc3)c2cc1C	inactive	–
O=C(Nc1ccc(C(=O)OCc2cc(=O)n3nc(C4CC4)sc3n2)cc1)c1ccc(F)cc1	inactive	–
O=C(COc1ccccc1F)NNC(=O)c1cc(Br)ccc1Cl	inactive	–
Cc1oc(-c2ccccc2)nc1Cn1c(SCc2cccc(C(F)(F)F)c2)nc2cccnc21	20 µM (active)	–
O=C(/C=C/c1ccc(Cl)c([N+](=O)[O-])c1)c1cccnc1	3.16 µM (active)	–
COc1ccc(Nc2nc(NCc3ccco3)nc(N/N=C/c3ccccc3Cl)n2)cc1	17.8 µM (active)	–

Structure (SMILES)	Potency	growth rescue (activation)
COc1ccc(N2CCN(S(=O)(=O)CCNC(=O)C(c3ccccc3)c3ccccc3)CC2)cc1	inactive	–
CCn1c(SCC(=O)Nc2ccccc2F)nc2c(c1=O)SC(C)C2 (stereo unspecified)	35.5 µM (active)	–
O=C(CSc1nc(-c2cccc(F)c2)[nH]c1-c1ccccc1)Nc1ccc2c(c1)OCO2	20 µM (active)	–
O=C(c1cc(COc2cccc(C(F)(F)F)c2)on1)N1CCSCC1	22.4 µM (active)	–
O=C1C2C3C=CC(C3)C2C(=O)N1c1ncc([N+](=O)[O-])s1 (stereo unspecified)	14.1 µM (active)	–
CCOc1ccc(C(=O)NCC(=O)N2CCN(c3ccc(C(F)(F)F)cn3)CC2)cc1	inactive	–
CC(C)(C)Nc1c(-c2cccs2)nc2ccccn12	inactive	–
CC1(C(=O)NS(=O)(=O)c2ccc3ccccc3c2)CCN1C(=O)C1(c2ccc(Cl)cc2)CCC1 (stereo unspecified)	inactive	–
Cc1cccc(N2CCN(C(=O)c3oc(=O)c4ccccc4c3-c3ccccc3)CC2)c1C	inactive	–
Cc1cccc(NC(=O)c2nc(S(=O)(=O)Cc3ccccc3)ncc2Cl)c1	7.08 µM (active)	–
COc1cc2nc(NCC(C)c3ccccc3)n3nc(-c4ccccc4)nc3c2cc1OC (stereo unspecified)	inactive	–
CC(C)(C)c1ccc(S(=O)(=O)Nc2ccc(O)c(Sc3nc4ccccc4s3)c2)cc1	inactive	–
CC(=O)c1c(C)n(S(=O)(=O)c2ccc(Cl)cc2)c2ccc(NS(=O)(=O)c3ccc(Cl)cc3)cc12	inactive	–
O=C(NCc1ccc(F)cc1)c1ccc(Cn2c(SCc3ccc(F)cc3)nc3cccnc32)cc1	inactive	–
Cn1c(=O)c2c(ncn2CC(=O)Nc2cccc(C(F)(F)F)c2)n(C)c1=O	inactive	–
COc1ccc(-c2onc(C)c2C)cc1S(=O)(=O)NCC1CCN(Cc2cccc(F)c2)CC1	inactive	–
CCc1nnc(SCc2c(F)cccc2Cl)c2cc3sccc3n12	inactive	–
C/C(=N/OC(=O)c1c(-c2c(F)cccc2Cl)noc1C)c1cnccn1	inactive	–
COc1ccc(S(=O)(=O)c2cn(C)c3cc(N4CCCCC4)c(F)cc3c2=O)cc1	inactive	–
CCOC(=O)c1ccc(NC(=O)CC2C(=O)N(c3ccccc3)C(=O)N2Cc2cccs2)cc1 (stereo unspecified)	inactive	–
Cc1ccc(S(=O)(=O)N2CCc3cc(C(=O)Nc4ccc(Cl)cc4C)ccc32)cc1	inactive	–
COc1ccc2c(c1)C=C(C(=O)NCc1cc(Br)ccc1OC)CO2	–	5.98% [at 9.22 µM]
